Sampled rows, rich in hits. Any-hit rate of the full collection: about 5.1%.
Tau FP inhib: tau fibrillization inhibition (FP); AID 1468; P10636; K18 P301L tau heparin fibrillization, Alexa594 FP, 6 h; actives 0.39% (n = 280,000); Potency, µM (doses to about 57.7 µM), for the others: top-dose activity, negative = inhibition, most hits filed as inhibitors; note: potency is the fitted concentration of half-maximal effect; nearly all actives have a fitted effect of over 55% in size
Target sequence (P10636 561-689 P618L limits assumed): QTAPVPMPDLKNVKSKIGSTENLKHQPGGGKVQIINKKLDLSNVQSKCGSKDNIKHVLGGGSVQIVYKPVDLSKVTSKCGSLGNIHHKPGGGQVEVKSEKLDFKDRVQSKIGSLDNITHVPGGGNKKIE
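Steps: dispense K18 P301L tau (15 uM plus 0.24 uM Alexa 594 tracer, final) in pH 7 sodium acetate; add compound; add heparin (20 uM final); incubate 6 hr, 37 C; add ThT (30 uM final); after 1 hr ambient, read FP.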
PNC inhibitor: perinucleolar compartment assembly inhibition | PC3M PTB-GFP, PNC prevalence imaging, 16 h; hits give low values | AID 2417 | actives 3.1% (n = 140,000) | activity change (PNC), negative = inhibition, % at 10 µM;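 active = readout at or below -70, meaning at least 70% loss of cells showing the perinucleolar compartment, a nuclear body marking cancer cells; inconclusive = readout between -30 and a set limit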;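 note: plate controls were DMSO wells for no effect and camptothecin positive control wells for full effect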
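Read-out is percentage of cells bearing a perinucleolar compartment, from automated 20x imaging of fixed, Hoechst-stained PC3M PTB-GFP cells. Cells were seeded 4 h, then exposed 16 h to compound (23 nl of library stock) in duplicate plates.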
Tau fluor counter: counter-screen for tau fibril formation inhibitors. AID 1463. Potency, µM (series often up to 57.7 µM), inactives show at the highest dose activity change, negative = decrease. tau K18 P301L Alexa594 fluorescence, heparin fibrillization. actives 0.93% (n = 280,000); note: potency is the fitted concentration of half-maximal effect; nearly all actives have a fitted effect of over 55% in size
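Human tau K18 P301L (15 uM unlabeled, 0.24 uM Alexa 594-labeled) in 100 mM sodium acetate pH 7 with 20 uM heparin, 6 hr at 37 C. ThT 30 uM added, 1 hr ambient; Alexa 594 FP and total fluorescence read at 555/632 nm.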
KDM4E inh: blocks human JMJD2E demethylase activity. B2RXH2. JMJD2E catalytic domain, FDH-coupled NADH fluorescence (FDH is formaldehyde dehydrogenase). Potency, µM (doses to about 57.1 µM), without a hit: at the highest dose activity change, negative = inhibition, most hits filed as inhibitors. actives 1.6% (n = 230,000). AID 2147; active = well fitted inhibition curve with a large enough effect, not every such curve was filed as active; inconclusive = small, poorly fitted or top-dose-only effect, or another doubt; inactive = no such curve, though single readings can be large or run the other way;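 note: potency is the fitted concentration of half-maximal effect; 0% = wells with enzyme and -100% = buffer wells without enzyme; nearly all actives have a fitted effect of over 50% in size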
Tau fibril ThT: blocks human tau fibril formation measured by thioflavin T; P10636; recombinant tau K18 P301L, heparin-induced fibrillization, ThT fluorescence; Potency, µM (highest dose often 57.4 µM), inactives show top-dose activity, negative = inhibition, most hits filed as inhibitors; actives 2.1% (n = 270,000); AID 1460; note: potency is the fitted concentration of half-maximal effect; nearly all actives have a fitted effect of over 55% in size
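Using a mix of unlabeled (15 uM) and Alexa 594-labeled (0.24 uM) tau K18 P301L, heparin-triggered fibrillization over 6 hr at 37 C was scored by ThT fluorescence.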
NPSR antag: blocks cAMP signaling of the human neuropeptide S receptor. Q6W5P4. CHO-NPSR cells, cAMP TR-FRET, antagonist mode. Potency, µM (highest dose often 38.3 µM), for inactives: at the highest dose activity change, negative = inhibition, usual class: inhibitors. actives 1% (n = 220,000). AID 1461; note: potency is the fitted concentration of half-maximal effect; nearly all actives have a fitted effect of over 50% in size
Target sequence (Q6W5P4 whole entry, looked up): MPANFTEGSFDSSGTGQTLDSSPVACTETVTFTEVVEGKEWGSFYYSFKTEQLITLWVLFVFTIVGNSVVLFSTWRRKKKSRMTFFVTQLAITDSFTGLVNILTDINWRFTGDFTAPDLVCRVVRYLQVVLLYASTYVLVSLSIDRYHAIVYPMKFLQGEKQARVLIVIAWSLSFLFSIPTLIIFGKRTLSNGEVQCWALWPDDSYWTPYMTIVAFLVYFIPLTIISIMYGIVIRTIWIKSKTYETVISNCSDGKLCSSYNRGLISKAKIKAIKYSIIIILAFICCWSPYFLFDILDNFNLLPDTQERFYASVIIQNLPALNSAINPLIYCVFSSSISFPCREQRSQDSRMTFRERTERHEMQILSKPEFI
Numbers without * were called inactive; ? = inconclusive; / = not tested or not shown; [ ] = another dose, or the depositor's remark. Unless noted, calls come from the whole dose curve; as a rule, active = well fitted curve in the direction sought with a large enough effect; inconclusive = small, poorly fitted or top-dose-only effect, or another doubt; inactive = no such curve, though single readings can be large; an effect the other way counts as inactive or inconclusive. Unless noted, % is set by controls: 0 for no effect and ±100 for the full control effect.

SMILES	Tau FP inhib	PNC inhibitor	Tau fluor counter	KDM4E inh	Tau fibril ThT	NPSR antag
COc1ccc(Nc2oc(COc3cccc(C)c3)nc2C#N)cc1	17%	-5	?	-8%	-22%	-13%[46.1 µM]
Cc1cccc(-n2c3nc(=O)[nH]c(=O)c-3cc3c(Cl)cccc32)c1C	-7%	/	-13%	/	-12%	/
COc1ccc(OC)c(Nc2sc(C(=O)c3ccccc3)c(N)c2S(=O)(=O)c2ccccc2)c1	?	/	-28%	/	6%	/
COc1ccc(N2C(=O)/C(=C/c3cccs3)NC2=S)cc1	?	?	-25%	0%	22µM*	-24%
CCc1ccc(-c2[nH]c3c(c2-c2sc(C)c(C(=O)OC)c2O)c(=O)[nH]c(=O)n3C)cc1	10%	/	?	/	-16%	/
COc1cccc(-n2c(=O)c3c(C)c(C)sc3n(Cc3ccccc3C#N)c2=O)c1	1%	/	-4%	/	0%	/
Cc1nc(-c2coc3c(CN(C)C)c(O)ccc3c2=O)cs1	-3%	5	-11%	28µM*	-11%	-7%[46.1 µM]
CCOC(=O)c1c(C)[nH]c(N=Nc2cccc(C)c2)c1C	7%	2	?	1%	10µM*	?
O=C(O)Cn1cc(/C=C/[N+](=O)[O-])c2ccccc21	1%	/	1%	1%	?	-48%
Cc1[nH]n(S(=O)(=O)Cc2ccccc2)c(=O)c1N=Nc1ccccc1Cl	11%	/	-22%	7%	16µM*	-1%
Cc1ccc(S(=O)(=O)C2CS(=O)(=O)CC2O)cc1 (stereo not given)	7%	?	6%	-1%	6%	-9%[46.1 µM]
NC(=O)c1ccc(-n2nnnc2Oc2ccccc2C(=O)N2CCOCC2)cc1	0%	-122*	8%	3%	7%	-1%[46.1 µM]
CC(C)Nc1nnc(SCC(=O)Nc2ccc3c(c2)C(=O)c2ccccc2C3=O)s1	14%	?	13µM*[quencher]	3%	10µM*	-4%
COc1ccc2ccc3c(c2c1)N=CC1(O3)N(C)c2ccccc2C1(C)C (stereo not given)	22µM*	33	?	14µM*	10µM*	-39%
O=C(CSc1nc2ccccc2c(=O)n1CCCO)NCc1ccccc1	3%	11	-2%	4%	4%	-10%[46.1 µM]
CC(C)(C)n1nnnc1C(c1ccncc1)N1CCN(C2CCCCC2)CC1 (stereo not given)	2%	8	3%	3%	-9%	?
Cc1cccc(OC(=O)CSc2nnc(CNC(=O)c3ccccc3)o2)c1C	6%	/	3%	/	-6%	/
CCOC(=O)c1noc2ncnc(N(CCC(=O)OC)c3ccccc3)c12	-10%	/	-2%	/	3%	/
Cc1nn2cc(-c3ccccc3)nc2[nH]c1=O	-4%	?	-15%	7%	-17%	4%[46.1 µM]
O=C1c2ccccc2-c2onc3ccc(N4CCCC4)c1c23	28µM*	/	10µM*[quencher]	18µM*	8.9µM*	13µM*
COc1ccc(C(=O)c2ccc(N(C)C)cc2)c(OC)c1	-4%	?	-7%	6%	-7%	-2%[46.1 µM]
Nc1nc(Nc2cccc(F)c2)nc(NCc2ccco2)c1[N+](=O)[O-]	?	/	?	5%	/	-23%
COc1ccc(-c2c3c(=O)n(C)c(=O)n(C)c3c3n2-c2ccccc2NC3c2ccco2)cc1 (stereo not given)	5%	/	-5%	/	-17%	/
CCOc1ccc(NC(=S)Nc2ccc(C)c([N+](=O)[O-])c2)cc1	-4%	?	32µM*[quencher]	-2%	?	?
CN(C)c1ccc(N=Cc2nc(-c3ccccc3)oc2OC(=O)c2cccc(Br)c2)cc1	?	22	-27%	-4%	10µM*	-46%
SMILES	Tau FP inhib	PNC inhibitor	Tau fluor counter	KDM4E inh	Tau fibril ThT	NPSR antag
COc1ccc(Nc2nc(N)nc(CSc3nnc(N)s3)n2)cc1	1%	-96*	-10%	-5%	-10%	11%[46.1 µM]
COc1ccc(CNC(=O)c2cc3cc(C)ccc3n2C)cc1	-2%	/	-9%	/	-10%	/
COc1ccc(N=Cc2c(O)[nH]c3ccccc23)cc1	15%	36	?	-1%	?	-11%[46.1 µM]
COc1ccc(NC(=O)CSc2nc(-c3ccccc3)[nH]c2-c2ccccc2)cc1OC	2%	/	16µM*[quencher]	/	?	/
O=C(Nc1ccc(Cl)cc1)/C(=C/c1ccc([N+](=O)[O-])cc1)c1nc2ccccc2s1	?	/	-25%	?	14µM*	-46%
C=C(C)COc1ccc(-c2[nH]ncc2Oc2ccc(OC)cc2)c(O)c1	?	/	7.9µM*[quencher]	-16%	?	-51%
O=C(Nc1cccc(C(F)(F)F)c1)Nc1ccc2snnc2c1	18µM*	/	?	/	13%	/
Cc1ccc(C)c(CSc2nnc3[nH]c(=O)cc(-c4ccccc4)n23)c1	-1%	/	-13%	/	?	/
Oc1c(I)cc(Cl)c2cccnc12	?	?	?	14µM*	?	-13%
C[C@@H](O)C#C[Si](C)(C)c1ccccc1	0%	/	-9%	1%	-6%	/
COC(=O)CC1=C(C(=O)OC)C(c2cccs2)C(C#N)=C(N)O1 (stereo not given)	-9%	-119*	-10%	22µM*	?	-2%[46.1 µM]
O=c1cc(-c2ccccc2)nc2nc(CCc3ccccc3)[nH]n12	7%	-107*	4%	-12%	0%	-13%[46.1 µM]
CN(C(=O)c1ccc2c(c1)N(Cc1ccccc1F)C(=O)c1ccccc1S2)C1CCCCC1	-7%	/	2%	/	-17%	/
Nc1ccc(O)c(-c2nc3ccccc3s2)c1	?	-29	?	?	10µM*	10%[46.1 µM]
Cn1c(=O)n(C)c2cc(NS(=O)(=O)c3ccc(F)cc3)c(NCc3ccccc3)cc21	-13%	/	?	/	?	/
COc1ccc(-c2cnnn2-c2ccc(NC(=O)c3ccc(S(=O)(=O)N4CCCCC4)cc3)cc2)cc1OC	4%	66	4%	4%	10%	3.2µM*
CCCN1C(=O)/C(=C/c2ccc(N3CCCC3)c(C)c2)NC1=S	?	?	8.9µM*[quencher]	-13%	?	?
CC12CCC(C(=O)N/N=C/c3ccc(O)cc3O)(OC1=O)C2(C)C (stereo not given)	-3%	/	-17%	25µM*	-13%	-10%
CCOc1ccc(OCC)c(NC(=O)CCc2nc3cccnc3n2-c2ccccc2)c1	7%	/	-22%	/	-11%	/
CC(NC(=O)/C=C/c1ccccc1)c1ccccc1 (stereo not given)	1%	/	-8%	6%	-6%	16%

Bioassay records deposited in PubChem by National Center for Advancing Translational Sciences (NCATS).
